Source: PubChem (several laboratories)
Most compounds without a hit are left out; they make up all but 6.6% or so of the library.
Gli-Sufu block – Gli-Sufu pathway antagonism; inhibition, % at 5 µM; Sufu-KO-LIGHT fibroblasts, Gli luciferase reporter luminescence; AID 588413; actives 0.74% (n = 340,000);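 active = inhibition above about 55%, limit read from the data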
MPTP block – blocks calcium-induced mitochondrial swelling; isolated mouse mitochondria, Ca2+ swelling absorbance, 30 min; inhibition, % at 10 µM; actives 1.4% (n = 360,000); AID 602449;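 active = inhibition of 50% or more, scaled per plate between neutral and stimulator controls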
GRIN3A LBD mod – NR3A (human) ligand-binding domain modulation | AID 1259313 | Tm shift relative to glycine control, % at 25 µM | NR3A LBD differential scanning fluorimetry, Tm shift; 0% = protein alone, 100% = glycine-bound protein | actives 2.5% (n = 340,000);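 active = melting temperature shift of at least 10% of the positive control shift, at one fixed dose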
Mdm2-MdmX inh – human Mdm2/MdmX binding inhibition. AID 485346. actives 3% (n = 330,000). O15151+Q00987. inhibition, % at 8 µM. SaOS-2 split-luciferase Mdm2/MdmX complementation, luminescence;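 active = inhibition of at least 50% at 8 µM in the primary screen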
Beta cell apopt – blocks beta cell apoptosis. actives 0.8% (n = 300,000). INS-1E cytokine-induced death, ATP luminescence, 48 h; percent of positive-control rescue, neutral wells zero. protection from apoptosis, % (concentration not given with the values);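 active = Every replicate reaches about 75%, or at least half do and their mean reaches it too, limit read from the data; inconclusive = At least half of replicates reach the limit but their mean does not; inactive = Under half of replicates reach the limit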;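 also: higher means more ATP so stronger rescue from cytokine killing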
CSC inhib – cancer stem cell inhibition. AID 2717. inhibition, % at 7.5 µM. cancer stem cell-like cells viability, luminescence. actives 1.1% (n = 300,000); in the data active = inhibition above about 75%; inconclusive = no clear call, values can overlap the other calls; tested in HMLE shEcad cells
Mdm2-MdmX conf – human Mdm2/MdmX binding inhibition, confirmed; shares compounds with Mdm2-MdmX inh; luminescent assay; inhibition, % at 8 µM; actives 55% (n = 10,000); AID 489028; in the data active = inhibition above about 40%
Full FLuc ctr – full-length luciferase inhibition in Mdm2/MdmX counter-screen; inhibition, % at 8 µM; shares compounds with Mdm2-MdmX inh; AID 504607; actives 77% (n = 6,200); SaOS-2 full-length luciferase counterscreen, luminescence;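 active = mean inhibition at 8 µM reaching about 37%, which flags the compound as non-specific, limit read from the data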;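 also: p53-null SaOS-2 cells with luciferase driven by a doxycycline-inducible promoter; compound on cells about two nights before reading with doxycycline added after day one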
Each line names hits and unclear results; the compound was inactive in the other large screens (follow-up assays come after a bar, where shown).

CCOc1ccc(NC(=O)CN(C)C(=O)C(C)Oc2ccc(Cl)cc2)cc1OCC (centres undefined)	none (no result: Mdm2-MdmX inh, Beta cell apopt, CSC inhib)
CCc1ccc(C(O)(CC(C)C)C(CN2CCOCC2)c2ccccc2)cc1 (centres undefined)	Mdm2-MdmX inh 83 | Mdm2-MdmX conf 85 | Full FLuc ctr inactive
O=C(CN1CCOCC1)Nc1ccccc1Sc1ccc(Cl)cc1	none
CCc1ccccc1Nc1nc(N)nc(COC(=O)c2cccn2C)n1	Mdm2-MdmX inh 54 | Mdm2-MdmX conf 62 | Full FLuc ctr 196
Cc1ccc(N2C(=O)N(CC(=O)Nc3cc(F)ccc3C)C(=O)C2C)cc1 (centres undefined)	none
Cc1c(-n2c(O)c(C3=c4ccccc4=NC3=O)sc2=S)c(=O)n(-c2ccccc2)n1C	none
CCCCNC(=O)C(c1ccc(OCC(=O)OC)c(C(=O)OC)c1)N(CCOC)C(=O)CCCCCN1C(=O)NC(c2ccc(-c3ccccc3)cc2)C(C(=O)OCc2ccccc2)=C1C (centres undefined)	Mdm2-MdmX inh 100, CSC inhib 125 (no result: Gli-Sufu block, MPTP block, GRIN3A LBD mod) | Mdm2-MdmX conf 66 | Full FLuc ctr inactive
COc1cccc(/C=N\NC(C)=O)c1OC/C=C/c1ccccc1	none
Cc1ccccc1NS(=O)(=O)c1ccc(OCC(=O)NCc2ccccn2)cc1	none
O=[N+]([O-])c1ccc(Oc2cccc(Br)c2)c2ccncc12	Mdm2-MdmX inh 58 | Mdm2-MdmX conf inactive
Cc1ccccc1-c1nc(-c2ccc(Br)o2)no1	none
COc1ccc(/C=N/N=C2/SCC(=O)N2Cc2ccccc2)cc1	none
Cc1sc2nc(C(C)C)nc(SCC(=O)N3c4ccccc4CC3C)c2c1C (centres undefined)	Mdm2-MdmX inh 56 | Mdm2-MdmX conf inactive
Nc1ccn([C@@H]2O[C@H](CN=C3NS(=O)(=O)c4ccccc43)[C@@H](O)[C@H]2O)c(=O)n1	none (no result: Gli-Sufu block, GRIN3A LBD mod, Mdm2-MdmX inh, Beta cell apopt, CSC inhib)
COCCCNC(=O)CCCN1C(=O)c2cccnc2Sc2ccccc21	none
COc1cc2nc3n(c(=O)c2cc1OC)-c1ncccc1C(=O)NC3Cc1ccccc1 (centres undefined)	none (no result: Gli-Sufu block, GRIN3A LBD mod, Mdm2-MdmX inh, Beta cell apopt, CSC inhib)
CCN(CC)S(=O)(=O)c1ccc(N/N=C(\C)c2ccc(OC)cc2O)nc1	Mdm2-MdmX inh 57, Beta cell apopt 97 | Mdm2-MdmX conf inactive
CN(C)C(=O)CSc1cccc2cccnc12	Mdm2-MdmX inh 70 | Mdm2-MdmX conf inactive
Cc1cc(C)c(S(=O)(=O)/N=C2\C=C(Nc3ccc(C(=O)O)cc3)C(=O)c3ccccc32)c(C)c1	Mdm2-MdmX inh 77.7, Beta cell apopt 113.2 (no result: CSC inhib) | Mdm2-MdmX conf 67.8 | Full FLuc ctr 51.5
CCN(CC)S(=O)(=O)c1ccc2oc(SCC(=O)Nc3cc(C)on3)nc2c1	Mdm2-MdmX inh 55 | Mdm2-MdmX conf 57 | Full FLuc ctr 52
COc1ccc(/C=C/C(=O)OCC(=O)Nc2ccc3c(c2)OCO3)cc1	none
O=C1N=c2ccc(Br)cc2=C1c1sc(=S)n(NS(=O)(=O)c2ccccc2)c1O	none
COc1ccc(-c2ccc(NC(=O)c3ccco3)cc2)nn1	none (no result: GRIN3A LBD mod)
COc1ccc(CN2CCc3ccccc3C2)c(OC)c1	none
CCN(CC)CCC(=O)N1c2ccccc2Sc2ccc(Cl)cc21	Mdm2-MdmX inh 56 | Mdm2-MdmX conf inactive | Full FLuc ctr 65
CCOc1cc(N2CCOCC2)c(OCC)cc1NC(=O)COC(=O)[C@@H]1CCCN1S(=O)(=O)c1ccccc1F	none (no result: CSC inhib)
Cc1ccc(O)c(NC(=O)c2cc3nc4c(c(C(F)(F)F)n3n2)CCc2ccccc2-4)c1	Mdm2-MdmX inh 80 | Mdm2-MdmX conf inactive | Full FLuc ctr 80
O=C(NCc1ccccc1)C1=C[C@@H](c2csc3ccccc23)C[C@@H](OCc2ccc(CO)cc2)O1	Mdm2-MdmX inh 72, Beta cell apopt 123 | Mdm2-MdmX conf inactive
CCSc1nnc(-c2ccncc2)o1	none
O=C1[C@H]2[C@@H](c3ccc(F)cc3)N3C(=O)N(c4ccc(Br)cc4)C(=O)[C@@]3(Cc3ccc(Cl)cc3)[C@H]2C(=O)N1C1CCCCC1	Mdm2-MdmX inh 85 | Mdm2-MdmX conf 94 | Full FLuc ctr inactive
Cc1cc(C(=O)COC(=O)c2ccco2)c(C)n1Cc1ccco1	Mdm2-MdmX inh 63 | Mdm2-MdmX conf 82 | Full FLuc ctr 98
N#C/C(=C(\O)Cc1ccccc1)c1nc2ccccc2[nH]1	Mdm2-MdmX inh 55 | Mdm2-MdmX conf inactive
S=C(Nc1ccccc1)Nc1ccccn1	none (no result: Gli-Sufu block, GRIN3A LBD mod, Mdm2-MdmX inh, Beta cell apopt, CSC inhib)
O=C(Nc1ccc(Cl)cc1)ON=C1CCCC1	none
O=[N+]([O-])c1ccc2ncnc(Nc3ccc4c(c3)OCCO4)c2c1	Mdm2-MdmX inh 56 (no result: Gli-Sufu block) | Mdm2-MdmX conf 58 | Full FLuc ctr inactive
Cn1nnnc1Sc1ncnc2scc(-c3ccc(F)cc3)c12	Mdm2-MdmX inh 100 | Mdm2-MdmX conf 91 | Full FLuc ctr 54
CCOC(=O)c1c(NC(=S)Nc2ccccc2)sc(C)c1C	none
COc1cc(/C=C2\Oc3cc(O)ccc3C2=O)ccc1O	none (no result: Beta cell apopt)
O=C(Nc1nnc(COc2ccccc2F)s1)Nc1ccccc1F	none
O=C1c2ccccc2S(=O)(=O)c2cc(C(=O)N3CCN(c4ccc(Cl)cn4)CC3)ccc21	none
Cc1[nH]nc2ncc(C(=O)c3cc(F)ccc3O)cc12	Mdm2-MdmX inh 52.3 | Mdm2-MdmX conf inactive | Full FLuc ctr 61.1
CCCCCC(=O)Nc1cccc(C2=NOC3(C2)C[C@@H](C(N)=O)N(C(=O)CC(c2ccccc2)c2ccccc2)C3)c1 (some centres undefined)	Mdm2-MdmX inh 53 | Mdm2-MdmX conf 48 | Full FLuc ctr 65
CC(=O)Nc1ccc(S(=O)(=O)N2CCOCC2)cc1	none
O=C(Nc1cccnc1Cl)c1cc(-c2ccc(Cl)cc2)on1	Mdm2-MdmX inh 54 | Mdm2-MdmX conf inactive
CCCCCc1cc(=O)oc2c(C(CCN3CCCCC3)c3ccc(OC)cc3)c(OC)cc(OC)c12 (centres undefined)	Mdm2-MdmX inh 96, CSC inhib 97 | Mdm2-MdmX conf inactive | Full FLuc ctr 44
COc1cccc(-c2cc(=O)c3cc(NC(=O)c4ccc(Cl)cc4)ccc3[nH]2)c1	none
CCc1ccccc1NC(=O)COc1cccc(-n2cnnn2)c1	none
Cn1c(=O)cc(OCCCC(=O)NC2CCCC2)c2ccccc21	Mdm2-MdmX inh 67 | Mdm2-MdmX conf 48 | Full FLuc ctr 86
Cc1ccnc(NC(=S)N2CCN(c3cccc(C(F)(F)F)c3)CC2)c1	Mdm2-MdmX inh 75 | Mdm2-MdmX conf 77 | Full FLuc ctr 46
Cc1cc(C)c(C)c(S(=O)(=O)NC(C(=O)O)C(C)C)c1C (centres undefined)	none
COc1cc([N+](=O)[O-])cc(/C=N/NC(=O)Cn2nc(C)cc2C)c1O	Mdm2-MdmX inh 57.4 | Mdm2-MdmX conf 64.7 | Full FLuc ctr 50.3
COc1cc(/C=C/c2ccc3cccc(O)c3n2)cc(Cl)c1OC	Mdm2-MdmX inh 100, CSC inhib 91 | Mdm2-MdmX conf inactive
